Test results taken from PubChem BioAssay.
For some assays here: Potency and affinity values are given separately. Calls of active or inactive are those of the source. How the calls were made is not given here.

target: Plasmodium falciparum protein kinase 6 (PK6, PF3D7_1337100) (UniProt Q8IDW1); assay: PfPK6 kinase inhibitors, biochemical, TCAMS library (AID 1159586); conditions: recombinant PfPK6, Kinase-Glo ATP depletion luminescence
Sequence (Q8IDW1 1-305): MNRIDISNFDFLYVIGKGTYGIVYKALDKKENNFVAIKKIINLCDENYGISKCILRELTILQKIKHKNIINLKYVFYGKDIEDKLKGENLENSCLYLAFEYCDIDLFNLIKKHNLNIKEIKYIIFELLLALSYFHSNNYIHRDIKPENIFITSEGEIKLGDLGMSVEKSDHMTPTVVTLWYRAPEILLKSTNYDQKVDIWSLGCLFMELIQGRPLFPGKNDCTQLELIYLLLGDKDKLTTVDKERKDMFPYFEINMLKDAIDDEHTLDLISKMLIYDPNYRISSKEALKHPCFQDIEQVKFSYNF

outcome, inactive:
Cc1nc(C(=O)N2CCCC[C@H]2CNC(=O)c2ccc(-c3ccc(N4CCCC4=O)cc3C)cc2)c(-c2ccc(F)cc2)s1, CCCNc1nc(NCc2c(C)cccc2C)nc(NC(C)(C)C)n1, COc1cc2c(cc1N1C[C@@H](C)N[C@@H](C)C1)N(C(=O)c1ccc(-c3ccc(-c4ncc[nH]4)cc3C)cc1)CC2, CCc1cccc2sc(N3CCN(C(=O)c4ccc([N+](=O)[O-])o4)CC3)nc12, O=S(=O)(Nc1cccc(CCN2CCC(N3CCCCC3)CC2)c1)c1ccccc1C(F)(F)F, O=C(c1cccs1)N1CCN(c2ccc([N+](=O)[O-])c(NC3CC3)c2)CC1, Oc1cc(Nc2ccnc3cc(-c4ccc(CN5CCCCC5)o4)c(Cl)cc23)c(Cl)cc1F, O=[N+]([O-])c1ccc(NC(=NCCOc2ccccc2)Nc2ccccc2Br)c(O)c1, COc1ccccc1N1CCN(CCCCNC(=O)c2ccc(NC(=O)c3ccc(C(F)(F)F)cc3)cc2)CC1, COc1cc2ncnc(NCCc3ccccc3Cl)c2cc1OC, O=C(CCc1cnc[nH]1)Nc1cccc(-c2ccc(-c3nc4ccc(F)cc4[nH]3)cc2)c1, CNC(=O)NC1=NC(C)(C)N(OCCCOc2cc(Cl)c(Cl)cc2Cl)C(N)=N1, CC(Cc1ccc(OCCN2CCN(c3cccc(Cl)c3)CC2)cc1)NCC(O)c1cccc(C(F)(F)F)c1 (stereo not given), CCc1ccc(-c2nc3cc(NC(=O)c4cc([N+](=O)[O-])cc([N+](=O)[O-])c4)ccc3o2)cc1, O=C(/C=C/c1ccc([N+](=O)[O-])cc1)N1CCC(NS(=O)(=O)c2ccc(F)cc2)CC1, O=C(Nc1ccc(Cn2ncc(N3CCCNCC3)c(Cl)c2=O)cc1)Nc1cc(F)cc(C(F)(F)F)c1, O=C(Cc1cccs1)NC(CCCN1CCC(Oc2cccc(Cl)c2)CC1)c1ccc(Cl)c(Cl)c1 (stereo not given), NCC1CCCN1Cc1ccc(-c2ccc(-c3nc4ccc(C(F)(F)F)cc4[nH]3)s2)cc1 (stereo not given), Cc1ccccc1Nc1nc(Nc2ccccc2)c2ccccc2n1, O=C(C=NO)Nc1ccccc1[N+](=O)[O-], FC(F)(F)c1ccc2c(NCCc3ccccc3)ccnc2c1, COc1ccc(-c2ccc(NC(=O)c3ccc(F)cc3)cc2)cc1CNC(C)C, COc1ccccc1CCN(C)CCN1CCC(NC(=O)c2ccc(-c3ccc(C(F)(F)F)cc3)cc2)CC1, FC(F)(F)c1ccc2nc(-c3ccc(-c4cccc(CNCCc5ccncc5)c4)s3)[nH]c2c1, CC(C)(C)C/C=C\c1ccc(C(=O)NCC2CC2)cc1, CCOc1ccc(S(=O)(=O)N(C)c2ccc(OCC(=O)Nc3nccs3)cc2)cc1, CCOc1cc(C(=O)N[C@@H](Cc2ccccc2)[C@H](O)CNCc2cc(OC)cc(OC)c2)cc(N2CCCS2(=O)=O)c1, COc1ccc(CNc2nc(NCc3ccc(C(F)(F)F)cc3)c3cc(OC)c(OC)cc3n2)cc1OC, Cc1c(CNCCCNc2nc3cscc3[nH]2)sc(C(F)F)c1Br, Cc1ccc(Nc2nccc(NCC(O)c3cccc(C(F)(F)F)c3)n2)cc1 (stereo not given), Cc1ccccc1Nc1nc(NCCc2ccccc2)nc2ccccc12, CCOC(=O)c1c(C)n(-c2ccccc2)c2ccc(OC(=O)COc3ccc(Cl)cc3Cl)cc12, CCc1cc2c3c(N)nc(N)nc3ccc2n1C(C)CC (stereo not given), CCc1ccc(NC(=O)c2ccc(CN3CCCN(CCC(C)C)CC3)cc2)cc1, Oc1ccccc1CN1CCCC(COC(c2ccc(F)cc2)c2ccc(F)cc2)C1 (stereo not given), CC1CN(Cc2ccc(C#N)cc2)CCN1c1ccc(NC(=O)c2cccs2)cc1 (stereo not given), O=C(Nc1ccccc1)N(Cc1ccccc1-c1cccc(CNCc2ccc3c(c2)OCO3)c1)C1CCN(Cc2ccccc2)CC1, COc1cc(CC2c3cc(O)c(Cl)cc3CCN2C)c(OC)cc1C (stereo not given), COc1cc(NC(=O)/C=C/c2cc(F)cc(F)c2F)cc(OCCN2CCC(O)(c3ccccc3)CC2)c1, CC(Nc1nc(Nc2ccc(F)cc2)nc(SCC(N)=O)n1)c1ccccc1 (stereo not given)

target: Protein kinase 7 (PK7), Plasmodium falciparum 3D7 (PF3D7_0213400) (UniProt Q7YTF7); assay: inhibition of Plasmodium PK7 catalytic activity – biochemical, TCAMS antimalarial set, Kinase-Glo luminescence (AID 1159587); conditions: recombinant PfPK7, Kinase-Glo ATP depletion luminescence
Sequence (Q7YTF7 1-343): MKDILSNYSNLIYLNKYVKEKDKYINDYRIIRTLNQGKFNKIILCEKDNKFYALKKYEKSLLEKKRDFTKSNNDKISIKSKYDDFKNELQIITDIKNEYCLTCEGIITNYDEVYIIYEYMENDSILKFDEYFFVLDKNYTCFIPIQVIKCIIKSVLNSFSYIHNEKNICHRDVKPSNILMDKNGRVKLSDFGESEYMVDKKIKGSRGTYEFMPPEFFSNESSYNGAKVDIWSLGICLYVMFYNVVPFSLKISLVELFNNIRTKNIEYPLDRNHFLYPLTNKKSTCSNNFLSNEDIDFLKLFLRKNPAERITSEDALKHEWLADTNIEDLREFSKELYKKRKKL

outcome, inactive:
Cc1nc(C(=O)N2CCCC[C@H]2CNC(=O)c2ccc(-c3ccc(N4CCCC4=O)cc3C)cc2)c(-c2ccc(F)cc2)s1, CCCNc1nc(NCc2c(C)cccc2C)nc(NC(C)(C)C)n1, COc1cc2c(cc1N1C[C@@H](C)N[C@@H](C)C1)N(C(=O)c1ccc(-c3ccc(-c4ncc[nH]4)cc3C)cc1)CC2, CCc1cccc2sc(N3CCN(C(=O)c4ccc([N+](=O)[O-])o4)CC3)nc12, O=S(=O)(Nc1cccc(CCN2CCC(N3CCCCC3)CC2)c1)c1ccccc1C(F)(F)F, O=C(c1cccs1)N1CCN(c2ccc([N+](=O)[O-])c(NC3CC3)c2)CC1, Oc1cc(Nc2ccnc3cc(-c4ccc(CN5CCCCC5)o4)c(Cl)cc23)c(Cl)cc1F, O=[N+]([O-])c1ccc(NC(=NCCOc2ccccc2)Nc2ccccc2Br)c(O)c1, COc1ccccc1N1CCN(CCCCNC(=O)c2ccc(NC(=O)c3ccc(C(F)(F)F)cc3)cc2)CC1, COc1cc2ncnc(NCCc3ccccc3Cl)c2cc1OC, O=C(CCc1cnc[nH]1)Nc1cccc(-c2ccc(-c3nc4ccc(F)cc4[nH]3)cc2)c1, CNC(=O)NC1=NC(C)(C)N(OCCCOc2cc(Cl)c(Cl)cc2Cl)C(N)=N1, CC(Cc1ccc(OCCN2CCN(c3cccc(Cl)c3)CC2)cc1)NCC(O)c1cccc(C(F)(F)F)c1 (stereo not given), CCc1ccc(-c2nc3cc(NC(=O)c4cc([N+](=O)[O-])cc([N+](=O)[O-])c4)ccc3o2)cc1, O=C(/C=C/c1ccc([N+](=O)[O-])cc1)N1CCC(NS(=O)(=O)c2ccc(F)cc2)CC1, O=C(Nc1ccc(Cn2ncc(N3CCCNCC3)c(Cl)c2=O)cc1)Nc1cc(F)cc(C(F)(F)F)c1, O=C(Cc1cccs1)NC(CCCN1CCC(Oc2cccc(Cl)c2)CC1)c1ccc(Cl)c(Cl)c1 (stereo not given), NCC1CCCN1Cc1ccc(-c2ccc(-c3nc4ccc(C(F)(F)F)cc4[nH]3)s2)cc1 (stereo not given), Cc1ccccc1Nc1nc(Nc2ccccc2)c2ccccc2n1, O=C(C=NO)Nc1ccccc1[N+](=O)[O-], FC(F)(F)c1ccc2c(NCCc3ccccc3)ccnc2c1, COc1ccc(-c2ccc(NC(=O)c3ccc(F)cc3)cc2)cc1CNC(C)C, COc1ccccc1CCN(C)CCN1CCC(NC(=O)c2ccc(-c3ccc(C(F)(F)F)cc3)cc2)CC1, FC(F)(F)c1ccc2nc(-c3ccc(-c4cccc(CNCCc5ccncc5)c4)s3)[nH]c2c1, CC(C)(C)C/C=C\c1ccc(C(=O)NCC2CC2)cc1, CCOc1ccc(S(=O)(=O)N(C)c2ccc(OCC(=O)Nc3nccs3)cc2)cc1, CCOc1cc(C(=O)N[C@@H](Cc2ccccc2)[C@H](O)CNCc2cc(OC)cc(OC)c2)cc(N2CCCS2(=O)=O)c1, COc1ccc(CNc2nc(NCc3ccc(C(F)(F)F)cc3)c3cc(OC)c(OC)cc3n2)cc1OC, Cc1c(CNCCCNc2nc3cscc3[nH]2)sc(C(F)F)c1Br, Cc1ccc(Nc2nccc(NCC(O)c3cccc(C(F)(F)F)c3)n2)cc1 (stereo not given), Cc1ccccc1Nc1nc(NCCc2ccccc2)nc2ccccc12, CCOC(=O)c1c(C)n(-c2ccccc2)c2ccc(OC(=O)COc3ccc(Cl)cc3Cl)cc12, CCc1cc2c3c(N)nc(N)nc3ccc2n1C(C)CC (stereo not given), CCc1ccc(NC(=O)c2ccc(CN3CCCN(CCC(C)C)CC3)cc2)cc1, Oc1ccccc1CN1CCCC(COC(c2ccc(F)cc2)c2ccc(F)cc2)C1 (stereo not given), CC1CN(Cc2ccc(C#N)cc2)CCN1c1ccc(NC(=O)c2cccs2)cc1 (stereo not given), O=C(Nc1ccccc1)N(Cc1ccccc1-c1cccc(CNCc2ccc3c(c2)OCO3)c1)C1CCN(Cc2ccccc2)CC1, COc1cc(CC2c3cc(O)c(Cl)cc3CCN2C)c(OC)cc1C (stereo not given), COc1cc(NC(=O)/C=C/c2cc(F)cc(F)c2F)cc(OCCN2CCC(O)(c3ccccc3)CC2)c1, CC(Nc1nc(Nc2ccc(F)cc2)nc(SCC(N)=O)n1)c1ccccc1 (stereo not given)
